Experiments:
[1] = target: Ribosomal protein S6 kinase beta-1 (Homo sapiens) (UniProt P23443); settings: at 1 µM
[2] = target: Ribosomal protein S6 kinase beta-1 (Homo sapiens) (UniProt P23443); settings: at 10 µM
[3] = target: Serine/threonine-protein kinase Nek6 (Homo sapiens) (UniProt Q9HC98); settings: at 1 µM
[4] = target: Serine/threonine-protein kinase Nek6 (Homo sapiens) (UniProt Q9HC98); settings: at 10 µM
[5] = target: Serine/threonine-protein kinase Nek7 (Homo sapiens) (UniProt Q8TDX7); settings: at 1 µM
[6] = target: Serine/threonine-protein kinase Nek7 (Homo sapiens) (UniProt Q8TDX7); settings: at 10 µM
[7] = target: T1, Serine/threonine-protein kinase NLK (Homo sapiens) (UniProt Q9UBE8); settings: at 1 µM
T1 sequence (whole entry): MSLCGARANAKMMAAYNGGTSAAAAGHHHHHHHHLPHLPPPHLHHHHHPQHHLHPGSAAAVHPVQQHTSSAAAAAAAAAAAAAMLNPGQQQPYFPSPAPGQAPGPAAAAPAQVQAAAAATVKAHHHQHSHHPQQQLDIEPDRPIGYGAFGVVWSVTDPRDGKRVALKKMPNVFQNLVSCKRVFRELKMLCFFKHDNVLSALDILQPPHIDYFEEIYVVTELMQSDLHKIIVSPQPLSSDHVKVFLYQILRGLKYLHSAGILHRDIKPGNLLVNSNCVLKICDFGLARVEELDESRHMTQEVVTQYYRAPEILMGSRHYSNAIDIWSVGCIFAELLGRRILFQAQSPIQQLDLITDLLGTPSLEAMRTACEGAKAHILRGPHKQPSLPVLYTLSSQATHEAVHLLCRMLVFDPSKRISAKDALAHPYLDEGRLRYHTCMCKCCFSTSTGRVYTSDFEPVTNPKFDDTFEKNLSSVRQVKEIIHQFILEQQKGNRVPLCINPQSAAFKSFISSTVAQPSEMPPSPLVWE

[8] = target: T1, Serine/threonine-protein kinase NLK (Homo sapiens); settings: at 10 µM
[9] = target: Serine/threonine-protein kinase PAK 2 (Homo sapiens) (UniProt Q13177); settings: at 1 µM
[10] = target: Serine/threonine-protein kinase PAK 2 (Homo sapiens) (UniProt Q13177); settings: at 10 µM
[11] = target: Serine/threonine-protein kinase PAK 4 (Homo sapiens) (UniProt O96013); settings: at 1 µM
[12] = target: Serine/threonine-protein kinase PAK 4 (Homo sapiens) (UniProt O96013); settings: at 10 µM
[13] = target: Serine/threonine-protein kinase PAK 5 (Homo sapiens) (UniProt Q9P286); settings: at 1 µM
[14] = target: Serine/threonine-protein kinase PAK 5 (Homo sapiens) (UniProt Q9P286); settings: at 10 µM
[15] = target: Serine/threonine-protein kinase PAK 6 (Homo sapiens) (UniProt Q9NQU5); settings: at 1 µM
[16] = target: Serine/threonine-protein kinase PAK 6 (Homo sapiens) (UniProt Q9NQU5); settings: at 10 µM
[17] = target: PAS domain-containing serine/threonine-protein kinase (Homo sapiens) (UniProt Q96RG2); settings: at 10 µM
[18] = target: Activated CDC42 kinase 1 (Homo sapiens) (UniProt Q07912); settings: at 1 µM
[19] = target: Activated CDC42 kinase 1 (Homo sapiens) (UniProt Q07912); settings: at 10 µM
[20] = target: ALK tyrosine kinase receptor (Homo sapiens) (UniProt Q9UM73); settings: at 1 µM

Serine/threonine-protein kinase PAK 5 (Homo sapiens), sequence (Q9P286 whole entry, looked up): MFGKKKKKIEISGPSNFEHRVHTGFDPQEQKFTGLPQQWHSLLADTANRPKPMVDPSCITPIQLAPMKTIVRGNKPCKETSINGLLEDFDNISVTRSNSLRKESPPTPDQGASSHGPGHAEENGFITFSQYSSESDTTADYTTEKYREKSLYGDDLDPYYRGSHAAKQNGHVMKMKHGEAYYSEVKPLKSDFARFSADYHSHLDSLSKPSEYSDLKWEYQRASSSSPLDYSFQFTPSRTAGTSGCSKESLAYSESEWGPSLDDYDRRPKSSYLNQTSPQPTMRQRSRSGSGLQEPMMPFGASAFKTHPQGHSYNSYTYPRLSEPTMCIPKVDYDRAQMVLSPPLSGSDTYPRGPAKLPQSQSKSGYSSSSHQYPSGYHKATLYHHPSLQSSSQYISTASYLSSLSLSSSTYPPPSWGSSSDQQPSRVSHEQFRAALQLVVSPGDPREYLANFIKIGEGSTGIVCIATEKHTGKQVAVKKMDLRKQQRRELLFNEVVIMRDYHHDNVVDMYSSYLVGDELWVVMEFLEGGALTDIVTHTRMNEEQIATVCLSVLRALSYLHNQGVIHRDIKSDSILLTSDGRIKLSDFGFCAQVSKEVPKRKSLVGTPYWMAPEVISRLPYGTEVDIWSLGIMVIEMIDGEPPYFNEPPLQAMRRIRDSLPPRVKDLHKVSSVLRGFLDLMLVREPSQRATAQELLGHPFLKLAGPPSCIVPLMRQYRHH
Serine/threonine-protein kinase PAK 4 (Homo sapiens), sequence (O96013 whole entry, looked up): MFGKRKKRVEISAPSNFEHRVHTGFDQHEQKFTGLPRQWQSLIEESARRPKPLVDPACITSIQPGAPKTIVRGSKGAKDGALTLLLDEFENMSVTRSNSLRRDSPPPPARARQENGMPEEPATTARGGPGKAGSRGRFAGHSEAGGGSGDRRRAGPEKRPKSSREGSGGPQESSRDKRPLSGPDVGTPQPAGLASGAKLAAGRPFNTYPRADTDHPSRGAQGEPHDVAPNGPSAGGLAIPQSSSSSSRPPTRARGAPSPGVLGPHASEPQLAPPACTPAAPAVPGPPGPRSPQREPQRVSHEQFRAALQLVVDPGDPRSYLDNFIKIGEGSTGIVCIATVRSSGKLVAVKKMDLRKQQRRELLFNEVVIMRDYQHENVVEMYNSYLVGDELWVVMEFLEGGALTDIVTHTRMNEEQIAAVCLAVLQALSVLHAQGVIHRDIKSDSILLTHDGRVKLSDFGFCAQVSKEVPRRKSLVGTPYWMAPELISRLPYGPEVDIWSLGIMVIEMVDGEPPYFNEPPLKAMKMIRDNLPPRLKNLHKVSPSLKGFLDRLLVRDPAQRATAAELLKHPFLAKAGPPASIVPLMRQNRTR
Serine/threonine-protein kinase Nek6 (Homo sapiens), sequence (Q9HC98 whole entry): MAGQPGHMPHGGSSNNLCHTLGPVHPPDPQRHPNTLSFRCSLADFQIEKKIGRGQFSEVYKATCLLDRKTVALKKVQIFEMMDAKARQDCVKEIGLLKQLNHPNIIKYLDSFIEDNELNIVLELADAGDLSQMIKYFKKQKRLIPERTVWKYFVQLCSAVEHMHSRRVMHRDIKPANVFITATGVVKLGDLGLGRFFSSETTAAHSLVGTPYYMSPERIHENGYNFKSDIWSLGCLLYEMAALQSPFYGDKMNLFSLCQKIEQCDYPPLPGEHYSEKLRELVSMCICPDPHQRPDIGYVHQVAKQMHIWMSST
Activated CDC42 kinase 1 (Homo sapiens), sequence (Q07912 whole entry, looked up): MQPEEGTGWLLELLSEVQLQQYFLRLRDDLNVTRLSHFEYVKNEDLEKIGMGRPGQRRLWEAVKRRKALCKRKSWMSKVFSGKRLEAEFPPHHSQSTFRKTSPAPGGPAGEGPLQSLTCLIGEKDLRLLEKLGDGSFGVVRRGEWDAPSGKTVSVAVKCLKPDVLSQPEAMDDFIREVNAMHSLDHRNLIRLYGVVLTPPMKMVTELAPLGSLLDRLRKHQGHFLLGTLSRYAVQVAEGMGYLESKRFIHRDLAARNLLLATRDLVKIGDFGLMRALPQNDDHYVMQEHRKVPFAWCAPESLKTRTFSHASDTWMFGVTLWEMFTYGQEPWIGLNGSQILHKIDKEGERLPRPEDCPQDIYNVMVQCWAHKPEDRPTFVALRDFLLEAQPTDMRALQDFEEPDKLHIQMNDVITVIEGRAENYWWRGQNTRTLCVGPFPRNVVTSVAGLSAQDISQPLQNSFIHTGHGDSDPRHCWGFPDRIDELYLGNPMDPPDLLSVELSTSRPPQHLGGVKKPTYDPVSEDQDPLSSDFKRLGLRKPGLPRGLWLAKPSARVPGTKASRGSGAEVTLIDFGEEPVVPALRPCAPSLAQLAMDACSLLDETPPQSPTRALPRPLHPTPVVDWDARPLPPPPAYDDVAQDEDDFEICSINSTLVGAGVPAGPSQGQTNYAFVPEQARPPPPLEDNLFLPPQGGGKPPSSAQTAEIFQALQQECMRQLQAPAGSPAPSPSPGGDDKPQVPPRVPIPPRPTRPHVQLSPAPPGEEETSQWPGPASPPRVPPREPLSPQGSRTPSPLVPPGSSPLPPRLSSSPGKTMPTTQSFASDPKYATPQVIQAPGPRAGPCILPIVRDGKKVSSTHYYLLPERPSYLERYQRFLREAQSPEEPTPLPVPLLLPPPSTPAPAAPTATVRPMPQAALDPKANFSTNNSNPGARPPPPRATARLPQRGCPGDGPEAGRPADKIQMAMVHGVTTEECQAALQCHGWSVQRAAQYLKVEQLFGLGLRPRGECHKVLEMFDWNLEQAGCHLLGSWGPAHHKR
Ribosomal protein S6 kinase beta-1 (Homo sapiens), sequence (P23443 whole entry, looked up): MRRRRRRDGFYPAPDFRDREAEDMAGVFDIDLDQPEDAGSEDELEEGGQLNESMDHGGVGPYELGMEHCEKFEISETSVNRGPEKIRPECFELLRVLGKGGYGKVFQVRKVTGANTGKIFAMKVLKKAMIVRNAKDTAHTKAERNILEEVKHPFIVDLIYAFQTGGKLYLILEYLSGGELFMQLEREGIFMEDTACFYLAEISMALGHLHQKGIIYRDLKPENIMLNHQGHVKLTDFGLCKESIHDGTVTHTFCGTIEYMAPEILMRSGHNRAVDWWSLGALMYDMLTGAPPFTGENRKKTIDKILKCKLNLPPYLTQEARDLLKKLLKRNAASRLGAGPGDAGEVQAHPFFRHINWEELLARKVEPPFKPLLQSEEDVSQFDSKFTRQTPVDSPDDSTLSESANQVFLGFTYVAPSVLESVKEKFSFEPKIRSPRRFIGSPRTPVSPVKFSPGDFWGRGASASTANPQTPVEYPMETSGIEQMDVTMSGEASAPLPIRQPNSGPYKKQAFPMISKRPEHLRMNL
Serine/threonine-protein kinase PAK 6 (Homo sapiens), sequence (Q9NQU5 whole entry, looked up, the tested form may be a part): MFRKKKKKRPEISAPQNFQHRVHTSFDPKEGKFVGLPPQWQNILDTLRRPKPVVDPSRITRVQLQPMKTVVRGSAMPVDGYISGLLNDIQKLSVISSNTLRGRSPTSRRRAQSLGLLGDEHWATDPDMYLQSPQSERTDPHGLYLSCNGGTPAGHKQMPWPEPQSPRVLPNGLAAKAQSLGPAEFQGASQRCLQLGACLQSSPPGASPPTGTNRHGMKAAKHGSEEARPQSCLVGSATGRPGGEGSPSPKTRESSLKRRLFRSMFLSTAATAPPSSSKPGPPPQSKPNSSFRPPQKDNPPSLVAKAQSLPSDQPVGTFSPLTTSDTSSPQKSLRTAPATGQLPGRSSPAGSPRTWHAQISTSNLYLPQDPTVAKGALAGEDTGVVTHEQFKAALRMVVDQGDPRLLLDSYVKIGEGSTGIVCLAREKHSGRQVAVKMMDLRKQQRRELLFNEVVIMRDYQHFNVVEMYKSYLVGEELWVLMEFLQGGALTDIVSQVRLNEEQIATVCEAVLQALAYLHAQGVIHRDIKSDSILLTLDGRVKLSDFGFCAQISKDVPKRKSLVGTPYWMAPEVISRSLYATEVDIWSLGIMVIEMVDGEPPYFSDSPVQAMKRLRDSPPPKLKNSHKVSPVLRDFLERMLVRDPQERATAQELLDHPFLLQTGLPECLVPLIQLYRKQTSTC
Serine/threonine-protein kinase PAK 2 (Homo sapiens), sequence (Q13177 whole entry): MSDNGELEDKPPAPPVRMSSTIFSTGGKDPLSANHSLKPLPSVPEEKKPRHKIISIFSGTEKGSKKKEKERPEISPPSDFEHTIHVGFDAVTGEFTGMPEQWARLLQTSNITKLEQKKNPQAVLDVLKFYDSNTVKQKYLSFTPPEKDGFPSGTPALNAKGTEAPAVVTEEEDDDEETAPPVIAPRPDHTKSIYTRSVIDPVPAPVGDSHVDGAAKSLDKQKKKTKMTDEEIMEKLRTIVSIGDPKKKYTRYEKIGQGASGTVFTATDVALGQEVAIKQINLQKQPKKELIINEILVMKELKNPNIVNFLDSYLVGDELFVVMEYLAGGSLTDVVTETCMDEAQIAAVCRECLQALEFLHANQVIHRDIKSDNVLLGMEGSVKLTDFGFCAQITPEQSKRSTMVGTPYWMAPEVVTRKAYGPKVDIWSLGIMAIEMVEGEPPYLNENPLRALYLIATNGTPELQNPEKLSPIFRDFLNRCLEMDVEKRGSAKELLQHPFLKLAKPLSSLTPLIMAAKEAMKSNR
Serine/threonine-protein kinase Nek7 (Homo sapiens), sequence (Q8TDX7 whole entry, looked up): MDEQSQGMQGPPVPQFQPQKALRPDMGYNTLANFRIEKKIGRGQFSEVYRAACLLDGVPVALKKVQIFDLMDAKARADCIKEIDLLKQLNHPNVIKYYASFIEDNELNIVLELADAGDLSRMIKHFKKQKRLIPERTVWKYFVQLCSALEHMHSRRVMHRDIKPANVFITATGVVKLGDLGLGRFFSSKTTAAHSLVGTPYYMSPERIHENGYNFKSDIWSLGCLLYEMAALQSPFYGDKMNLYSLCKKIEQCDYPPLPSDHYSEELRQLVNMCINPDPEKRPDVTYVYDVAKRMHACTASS

Compound | residual activity [1] | residual activity [2] | residual activity [3] | residual activity [4] | residual activity [5] | residual activity [6] | residual activity [7] | residual activity [8] | residual activity [9] | residual activity [10] | residual activity [11] | residual activity [12] | residual activity [13] | residual activity [14] | residual activity [15] | residual activity [16] | residual activity [17] | residual activity [18] | residual activity [19] | residual activity [20]
Ic1cccc(CSc2nnc(-c3ccncc3)o2)c1 | 55% | 32% | 113% (inactive) | 115% | 101% (inactive) | 81% (inactive) | 89% | 89% | 104% | 92% | 91% | 84% | 91% | 72% | 89% | 73% | 106% | 75% | 60% | 73%
c1ccc2c(-c3ccncc3)c[nH]c2c1 | 53% | 31% | 95% (inactive) | 110% | 95% (inactive) | 95% (inactive) | 96% | 73% | 98% | 82% | 93% | 80% | 97% | 103% | 106% | 103% | 20% | 80% | 49% | 76%
Oc1ccc(-c2nc(-c3ccc(F)cc3)c(-c3ccncc3)[nH]2)cc1 | 72% | 25% | 105% (inactive) | 110% | 114% (inactive) | 103% (inactive) | 49% | 13% | 95% | 85% | 107% | 96% | 99% | 85% | 88% | 84% | 34% | 81% | 27% | 83%
CO[C@H]1[C@@H](OC)C[C@H](C)[C@@H](OC)C2=CC(=O)C=C(NC(=O)/C(C)=C/C=C/[C@H](OC)[C@@H](OC(N)=O)/C(C)=C/[C@@H]1C)C2=O | 75% | 43% | 103% (inactive) | 112% | 89% (inactive) | 76% (inactive) | 110% | 83% | 108% | 83% | 106% | 92% | 92% | 64% | 99% | 84% | 59% | 92% | 72% | 71%
CNc1cc2c(Nc3cccc(Br)c3)ncnc2cn1 | 126% | 145% | 94% (inactive) | 108% | 94% (inactive) | 95% (inactive) | 87% | 45% | 111% | 99% | 88% | 65% | 97% | 104% | 101% | 89% | 57% | 46% | 11% | 78%
CCOc1cc2ncnc(Nc3cccc(Br)c3)c2cc1OCC | 109% | 54% | 112% (inactive) | 125% | 102% (inactive) | 101% (inactive) | 78% | 34% | 102% | 75% | 100% | 79% | 111% | 82% | 100% | 96% | 56% | 28% | 5% | 75%
Nc1ccc2ncnc(NCCc3ccc(Oc4ccccc4)cc3)c2c1 | 81% | 51% | 105% (inactive) | 120% | 111% (inactive) | 117% (inactive) | 111% | 96% | 103% | 89% | 107% | 87% | 100% | 81% | 95% | 84% | 65% | 81% | 55% | 81%
O=[N+]([O-])c1ccc(-c2nc(-c3ccc(F)cc3)c(-c3ccncc3)[nH]2)cc1 | 122% | 62% | 109% (inactive) | 123% | 99% (inactive) | 111% (inactive) | 31% | 40% | 105% | 101% | 108% | 98% | 94% | 96% | 102% | 105% | 119% | 50% | 11% | 83%
COc1cc2ncnc(Nc3ccc(O)c(Br)c3)c2cc1OC | 60% | 31% | 86% (inactive) | 110% | 99% (inactive) | 96% (inactive) | 69% | 30% | 104% | 80% | 89% | 77% | 98% | 98% | 123% | 104% | 8% | 14% | 1% | 19%
C[C@@H](N)[C@H]1CC[C@H](C(=O)Nc2ccncc2)CC1 | 101% | 71% | 106% (inactive) | 107% | 111% (inactive) | 112% (inactive) | 100% | 101% | 106% | 104% | 92% | 77% | 104% | 106% | 117% | 109% | 85% | 97% | 95% | 116%
CC(C)n1cnc2/c(=N/c3cccc(Cl)c3)nc(NCCO)[nH]c21 | 36% | 15% | 118% (inactive) | 98% | 102% (inactive) | 84% (inactive) | 88% | 70% | 109% | 98% | 62% | 15% | 80% | 33% | 43% | 25% | 114% | 14% | 5% | 81%
Nc1cccc(-c2cc3c(Oc4cccc(O)c4)ncnc3[nH]2)c1 | 71% | 49% | – | – | – | – | 79% | 33% | 105% | 70% | 63% | 19% | 87% | 31% | 86% | 48% | 101% | 10% | -1% | 42%
O=C1c2ccccc2-[n+]2ccc3c([nH]c4ccccc43)c21 | 86% | 54% | 109% (inactive) | 104% | – | 101% (inactive) | 86% | 70% | 107% | 94% | 90% | 92% | 82% | 90% | 102% | 84% | 119% | 77% | 55% | 85%
COc1cc2ncnc(Nc3ccc(NC(=O)c4ccccc4)cc3)c2cc1OC | 67% | 38% | 103% (inactive) | – | – | 86% (inactive) | – | 97% | – | 89% | 101% | 103% | 89% | 68% | 108% | 92% | 67% | 13% | 1% | 107%
CO[C@@H]1[C@H](N(C)C(=O)c2ccccc2)C[C@H]2O[C@]1(C)n1c3ccccc3c3c4c(c5c6ccccc6n2c5c31)C(=O)NC4 | 4% | 1% | 93% (inactive) | 92% | 91% (inactive) | 82% (inactive) | 90% | 73% | 72% | 50% | 64% | 43% | 52% | 48% | 49% | 26% | 0% | 11% | -1% | 32%
CN(C)c1ccc(/C=C2\C(=O)Nc3ccccc32)cc1 | 69% | 29% | 108% (inactive) | 107% | 118% (inactive) | 116% (inactive) | 110% | 88% | 96% | 100% | 100% | 83% | 95% | 77% | 83% | 77% | 23% | 89% | 62% | 80%
CCN(CC)C(=O)c1ccc(Nc2nc(OCC3CCCCC3)c3nc[nH]c3n2)cc1 | 58% | 17% | – | 95% | 98% (inactive) | 82% (inactive) | – | – | – | – | 18% | 2% | 43% | 3% | 58% | 23% | – | 5% | 1% | 65%
Nc1n[nH]c2nnc(-c3c(-c4ccccc4)nn4ccccc34)cc12 | 112% | 100% | 107% (inactive) | 98% | 106% (inactive) | 106% (inactive) | – | 74% | 98% | 87% | 94% | 90% | 112% | 90% | 93% | 99% | 114% | 61% | 29% | 77%
CCN(CC)CCCCN1c2ccccc2Oc2ccc(Cl)cc21 | 79% | 90% | 106% (inactive) | 113% | 116% (inactive) | 115% (inactive) | 113% | 96% | 117% | 120% | 107% | 97% | 100% | 90% | 104% | 109% | 13% | 113% | 81% | 92%
O=C1Nc2ccccc2/C1=C1/Nc2ccccc2/C1=N\OCCC(O)CO (stereo not given) | 20% | 6% | 113% (inactive) | 113% | 104% (inactive) | – | – | 70% | 80% | 78% | 44% | 12% | 61% | 30% | 81% | 27% | 116% | 14% | 1% | 24%
O=Nc1c(-c2c(O)[nH]c3ccccc23)[nH]c2ccccc12 | 37% | 13% | 91% (inactive) | 103% | 106% (inactive) | 102% (inactive) | 82% | 67% | 103% | 54% | 55% | 14% | 64% | 33% | 63% | 37% | 76% | 34% | 4% | 52%
COc1cc2ncc(-c3ccccc3)nc2cc1OC | 63% | 47% | 80% (inactive) | 89% | – | – | 100% | 93% | – | – | – | 93% | – | – | 92% | 74% | 93% | 96% | 56% | –
Cc1cccc(-c2[nH]c(C(C)(C)C)nc2-c2ccc3c(c2)OCO3)n1 | 93% | 65% | 90% (inactive) | 107% | 94% (inactive) | 95% (inactive) | 94% | 87% | 103% | 91% | 97% | 88% | 87% | 102% | – | – | – | 90% | 67% | 82%
COc1cc2ncnc(Nc3ccc(Oc4ccccc4)cc3)c2cc1OC | 92% | 88% | 97% (inactive) | 118% | 97% (inactive) | 112% (inactive) | 96% | 82% | 98% | 87% | 94% | 80% | 108% | 136% | 98% | 124% | 131% | 28% | 9% | 54%
CO[C@H]1C[C@@H]2CC[C@@H](C)[C@@](O)(O2)C(=O)C(=O)N2CCCC[C@H]2C(=O)O[C@H]([C@H](C)C[C@@H]2CC[C@@H](O)[C@H](OC)C2)CC(=O)[C@H](C)/C=C(\C)[C@@H](O)[C@@H](OC)C(=O)[C@H](C)C[C@H](C)/C=C/C=C/C=C/1C | 92% | 147% | 97% (inactive) | 118% | 97% (inactive) | 115% (inactive) | 101% | 91% | 101% | 95% | 89% | 88% | 97% | 109% | 106% | 136% | – | 82% | 63% | 82%
O=C1NC(=O)/C(=C\c2ccc3nccnc3c2)S1 | 68% | 50% | 91% (inactive) | 96% | 100% (inactive) | 106% (inactive) | 89% | 55% | 102% | 75% | 95% | 86% | 86% | 99% | 92% | 94% | 11% | 84% | 66% | 49%
